For 17 compounds, inhibition results are on record in ChEMBL document CHEMBL1961873, “Compounds: GSK PKIS; Assays: Nanosyn kinase panel” (2012).

The target of experiment [1] is Fibroblast growth factor receptor 4 (Homo sapiens) (UniProt P22455). To be noted: at 1 µM.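 Note: reported figure is the averaged percent inhibition of FGFR4, from the GSK PKIS kinase screening panel.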
Experiment [2] addresses Tyrosine-protein kinase Fgr (Homo sapiens) (UniProt P09769). To be noted: at 0.1 µM.
The target is the same in experiment [3]. Conditions: at 1 µM.
The target in experiment [4] is Vascular endothelial growth factor receptor 1 (Homo sapiens) (UniProt P17948). To be noted: at 0.1 µM.
Experiment [5] shares this target. To be noted: at 1 µM.
Experiment [6] has as its target Receptor-type tyrosine-protein kinase FLT3 (Homo sapiens) (UniProt P36888). To be noted: at 0.1 µM.
The target is the same in experiment [7]. Conditions: at 1 µM.
The test system of experiment [8] is T1, Receptor-type tyrosine-protein kinase FLT3 (Homo sapiens), P36888 [D835Y].
T1 sequence (whole entry): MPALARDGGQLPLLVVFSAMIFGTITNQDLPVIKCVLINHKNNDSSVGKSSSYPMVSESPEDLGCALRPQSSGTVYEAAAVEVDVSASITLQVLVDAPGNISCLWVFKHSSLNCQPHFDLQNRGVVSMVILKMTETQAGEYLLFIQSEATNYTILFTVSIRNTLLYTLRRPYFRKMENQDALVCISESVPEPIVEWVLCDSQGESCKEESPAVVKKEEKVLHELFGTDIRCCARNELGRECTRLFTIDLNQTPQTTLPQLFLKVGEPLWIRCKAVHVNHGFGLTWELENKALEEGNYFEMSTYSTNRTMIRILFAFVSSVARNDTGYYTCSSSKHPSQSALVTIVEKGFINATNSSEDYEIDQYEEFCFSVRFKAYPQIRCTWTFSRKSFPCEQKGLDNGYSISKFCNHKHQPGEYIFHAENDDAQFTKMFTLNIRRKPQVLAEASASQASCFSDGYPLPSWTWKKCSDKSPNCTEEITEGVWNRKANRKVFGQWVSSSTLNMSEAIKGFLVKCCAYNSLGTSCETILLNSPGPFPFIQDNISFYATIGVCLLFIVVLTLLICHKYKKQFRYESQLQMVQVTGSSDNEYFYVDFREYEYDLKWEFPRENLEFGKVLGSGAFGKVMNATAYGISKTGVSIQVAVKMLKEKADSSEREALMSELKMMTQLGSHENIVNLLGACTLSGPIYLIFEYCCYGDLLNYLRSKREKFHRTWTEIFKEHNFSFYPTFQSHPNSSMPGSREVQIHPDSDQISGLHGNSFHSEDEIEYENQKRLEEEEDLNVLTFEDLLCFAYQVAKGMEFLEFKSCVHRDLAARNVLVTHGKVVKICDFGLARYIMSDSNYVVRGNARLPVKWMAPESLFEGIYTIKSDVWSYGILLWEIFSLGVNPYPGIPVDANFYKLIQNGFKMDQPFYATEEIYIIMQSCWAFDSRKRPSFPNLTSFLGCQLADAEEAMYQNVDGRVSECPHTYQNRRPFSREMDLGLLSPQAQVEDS
To be noted: at 0.1 µM.

The target in experiment [9] is Non-receptor tyrosine-protein kinase TYK2 (Homo sapiens) (UniProt P29597). To be noted: at 1 µM.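 Note: values are mean percent inhibition of TYK2 kinase.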
Experiment [10] concerns the target T2, Tyrosine-protein kinase receptor TYRO3 (Homo sapiens) (UniProt Q06418).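 Note: reported percentages are averaged inhibition values of TYRO3 kinase activity.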
T2 sequence (whole entry): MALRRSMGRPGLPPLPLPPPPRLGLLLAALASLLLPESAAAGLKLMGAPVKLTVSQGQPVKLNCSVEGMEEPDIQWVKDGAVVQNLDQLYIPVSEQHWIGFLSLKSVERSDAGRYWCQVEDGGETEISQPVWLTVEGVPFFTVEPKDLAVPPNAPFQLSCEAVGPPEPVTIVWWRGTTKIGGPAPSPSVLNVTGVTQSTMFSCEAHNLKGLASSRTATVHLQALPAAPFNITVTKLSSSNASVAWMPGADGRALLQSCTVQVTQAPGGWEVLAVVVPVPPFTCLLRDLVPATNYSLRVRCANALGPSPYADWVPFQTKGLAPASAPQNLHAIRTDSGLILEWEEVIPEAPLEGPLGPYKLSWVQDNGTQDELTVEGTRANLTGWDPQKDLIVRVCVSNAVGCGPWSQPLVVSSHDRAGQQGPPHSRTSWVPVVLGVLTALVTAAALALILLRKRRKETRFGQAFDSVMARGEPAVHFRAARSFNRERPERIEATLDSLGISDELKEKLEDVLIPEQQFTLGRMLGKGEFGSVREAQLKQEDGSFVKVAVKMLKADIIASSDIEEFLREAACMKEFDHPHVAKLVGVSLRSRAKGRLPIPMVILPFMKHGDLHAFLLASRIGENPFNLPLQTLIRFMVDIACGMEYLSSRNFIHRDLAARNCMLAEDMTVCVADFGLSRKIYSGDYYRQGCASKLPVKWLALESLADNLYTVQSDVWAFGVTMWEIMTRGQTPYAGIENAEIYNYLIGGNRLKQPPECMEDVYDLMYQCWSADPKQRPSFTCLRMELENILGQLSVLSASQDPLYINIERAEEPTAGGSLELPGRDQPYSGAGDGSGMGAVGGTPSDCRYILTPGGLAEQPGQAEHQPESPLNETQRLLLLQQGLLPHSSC
To be noted: at 0.1 µM.

Sequence of Fibroblast growth factor receptor 4 (Homo sapiens) (P22455 22-802 limits assumed): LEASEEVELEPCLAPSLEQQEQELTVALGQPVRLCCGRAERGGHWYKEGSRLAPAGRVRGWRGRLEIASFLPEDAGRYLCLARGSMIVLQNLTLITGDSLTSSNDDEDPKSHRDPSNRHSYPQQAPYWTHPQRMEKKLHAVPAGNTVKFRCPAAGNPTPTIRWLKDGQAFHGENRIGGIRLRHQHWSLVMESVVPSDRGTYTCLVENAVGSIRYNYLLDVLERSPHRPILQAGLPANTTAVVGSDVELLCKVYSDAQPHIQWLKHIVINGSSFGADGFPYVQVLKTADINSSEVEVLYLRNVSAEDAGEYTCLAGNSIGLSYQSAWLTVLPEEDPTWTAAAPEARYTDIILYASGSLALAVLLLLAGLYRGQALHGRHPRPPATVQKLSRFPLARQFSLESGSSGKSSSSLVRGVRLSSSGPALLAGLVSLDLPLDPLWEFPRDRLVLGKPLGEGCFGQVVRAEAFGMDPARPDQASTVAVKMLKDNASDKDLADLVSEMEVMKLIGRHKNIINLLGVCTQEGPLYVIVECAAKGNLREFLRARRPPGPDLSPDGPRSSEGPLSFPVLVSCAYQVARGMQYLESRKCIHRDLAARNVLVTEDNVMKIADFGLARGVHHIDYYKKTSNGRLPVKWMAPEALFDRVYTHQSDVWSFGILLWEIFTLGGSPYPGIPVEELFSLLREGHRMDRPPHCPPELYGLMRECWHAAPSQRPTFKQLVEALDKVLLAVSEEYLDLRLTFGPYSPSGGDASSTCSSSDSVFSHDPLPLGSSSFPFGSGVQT
Sequence of Vascular endothelial growth factor receptor 1 (Homo sapiens) (P17948 whole entry): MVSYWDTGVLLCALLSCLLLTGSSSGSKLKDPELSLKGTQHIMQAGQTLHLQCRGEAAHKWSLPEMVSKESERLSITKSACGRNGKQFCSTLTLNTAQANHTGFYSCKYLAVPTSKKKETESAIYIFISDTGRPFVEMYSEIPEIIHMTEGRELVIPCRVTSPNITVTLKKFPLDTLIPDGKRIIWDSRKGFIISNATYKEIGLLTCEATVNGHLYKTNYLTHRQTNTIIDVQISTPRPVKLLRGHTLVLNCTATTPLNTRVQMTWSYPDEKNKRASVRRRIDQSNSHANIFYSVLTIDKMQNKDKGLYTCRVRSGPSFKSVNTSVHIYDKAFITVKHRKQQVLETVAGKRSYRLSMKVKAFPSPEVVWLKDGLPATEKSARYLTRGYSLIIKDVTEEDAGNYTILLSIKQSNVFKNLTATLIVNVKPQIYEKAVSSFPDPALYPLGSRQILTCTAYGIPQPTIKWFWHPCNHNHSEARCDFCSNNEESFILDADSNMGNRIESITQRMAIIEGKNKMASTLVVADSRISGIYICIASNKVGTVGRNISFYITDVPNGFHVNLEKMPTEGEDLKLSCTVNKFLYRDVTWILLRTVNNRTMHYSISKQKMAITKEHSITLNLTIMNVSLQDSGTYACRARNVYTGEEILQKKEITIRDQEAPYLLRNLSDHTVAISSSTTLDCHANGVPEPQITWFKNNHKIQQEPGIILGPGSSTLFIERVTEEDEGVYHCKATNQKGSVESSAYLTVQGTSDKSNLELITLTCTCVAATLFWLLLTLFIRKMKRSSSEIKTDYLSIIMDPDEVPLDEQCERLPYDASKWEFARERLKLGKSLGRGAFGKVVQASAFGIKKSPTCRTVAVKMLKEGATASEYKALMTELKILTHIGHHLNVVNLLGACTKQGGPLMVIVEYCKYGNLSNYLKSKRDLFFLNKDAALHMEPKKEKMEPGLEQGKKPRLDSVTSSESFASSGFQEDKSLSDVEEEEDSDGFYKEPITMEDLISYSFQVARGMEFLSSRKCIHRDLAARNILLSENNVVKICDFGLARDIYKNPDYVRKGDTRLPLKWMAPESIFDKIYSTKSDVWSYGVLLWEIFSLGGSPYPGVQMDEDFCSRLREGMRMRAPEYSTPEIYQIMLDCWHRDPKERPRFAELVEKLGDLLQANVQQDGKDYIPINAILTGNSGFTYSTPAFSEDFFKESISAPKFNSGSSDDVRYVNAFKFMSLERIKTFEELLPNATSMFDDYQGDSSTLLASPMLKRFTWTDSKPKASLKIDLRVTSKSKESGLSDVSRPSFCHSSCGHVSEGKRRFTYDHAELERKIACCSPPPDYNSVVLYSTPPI
Sequence of Tyrosine-protein kinase Fgr (Homo sapiens) (P09769 2-529 limits assumed): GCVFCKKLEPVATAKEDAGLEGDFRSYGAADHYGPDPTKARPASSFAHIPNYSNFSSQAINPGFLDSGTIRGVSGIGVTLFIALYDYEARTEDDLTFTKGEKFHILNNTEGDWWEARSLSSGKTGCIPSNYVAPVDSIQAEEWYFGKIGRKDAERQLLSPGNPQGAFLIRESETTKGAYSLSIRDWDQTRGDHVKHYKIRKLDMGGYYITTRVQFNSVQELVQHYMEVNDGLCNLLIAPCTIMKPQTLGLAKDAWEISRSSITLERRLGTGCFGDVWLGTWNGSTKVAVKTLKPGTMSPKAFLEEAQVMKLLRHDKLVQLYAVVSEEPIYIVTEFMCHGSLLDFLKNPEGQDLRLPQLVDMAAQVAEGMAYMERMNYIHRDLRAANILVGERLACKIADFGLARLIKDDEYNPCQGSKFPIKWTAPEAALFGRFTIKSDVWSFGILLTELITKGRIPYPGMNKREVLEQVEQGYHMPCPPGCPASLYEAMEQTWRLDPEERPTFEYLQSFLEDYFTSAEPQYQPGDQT
Sequence of Non-receptor tyrosine-protein kinase TYK2 (Homo sapiens) (P29597 whole entry): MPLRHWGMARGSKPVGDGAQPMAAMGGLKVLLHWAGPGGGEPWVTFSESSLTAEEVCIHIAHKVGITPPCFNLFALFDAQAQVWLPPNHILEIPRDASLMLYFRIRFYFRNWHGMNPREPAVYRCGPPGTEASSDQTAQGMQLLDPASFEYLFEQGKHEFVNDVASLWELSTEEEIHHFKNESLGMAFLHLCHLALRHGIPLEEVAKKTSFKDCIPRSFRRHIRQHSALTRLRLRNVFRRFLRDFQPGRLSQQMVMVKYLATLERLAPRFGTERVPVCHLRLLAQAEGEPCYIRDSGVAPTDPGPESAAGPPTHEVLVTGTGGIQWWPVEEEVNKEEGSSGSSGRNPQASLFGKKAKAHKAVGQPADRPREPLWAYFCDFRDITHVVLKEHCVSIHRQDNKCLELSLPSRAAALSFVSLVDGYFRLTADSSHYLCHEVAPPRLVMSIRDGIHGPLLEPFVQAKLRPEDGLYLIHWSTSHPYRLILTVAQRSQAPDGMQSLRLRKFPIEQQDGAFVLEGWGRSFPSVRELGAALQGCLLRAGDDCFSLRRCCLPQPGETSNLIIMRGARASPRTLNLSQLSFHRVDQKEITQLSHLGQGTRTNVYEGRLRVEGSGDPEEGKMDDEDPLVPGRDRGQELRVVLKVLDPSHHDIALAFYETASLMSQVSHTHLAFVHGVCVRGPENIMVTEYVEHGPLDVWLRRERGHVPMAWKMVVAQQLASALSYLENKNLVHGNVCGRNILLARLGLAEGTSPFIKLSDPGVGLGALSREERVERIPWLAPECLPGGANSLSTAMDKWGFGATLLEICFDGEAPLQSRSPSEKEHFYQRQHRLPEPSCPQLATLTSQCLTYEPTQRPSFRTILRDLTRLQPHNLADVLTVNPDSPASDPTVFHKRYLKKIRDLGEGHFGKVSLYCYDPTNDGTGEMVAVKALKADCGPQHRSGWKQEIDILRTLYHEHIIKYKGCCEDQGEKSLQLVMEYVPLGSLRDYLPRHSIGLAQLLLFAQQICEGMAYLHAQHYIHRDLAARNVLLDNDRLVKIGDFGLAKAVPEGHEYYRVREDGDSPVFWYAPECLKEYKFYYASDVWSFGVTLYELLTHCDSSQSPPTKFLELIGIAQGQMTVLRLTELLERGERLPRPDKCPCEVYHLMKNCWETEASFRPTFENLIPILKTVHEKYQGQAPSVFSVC

On to `c1ccc(Nc2ncc(-c3ccccc3)o2)cc1`, for which the inhibition (as a rule, the drop in the measured response relative to a control, in per cent) in experiment [1] was found to be 0.73%; in experiment [2], 5.98%; in experiment [3] it was 15%; in [4] it was 1.21%; in experiment [5], 11.7%; in experiment [6], 33.1%. Also, the inhibition in experiment [7] is 78.8%; in experiment [8], 5.03%; in [9], -4.84%; in experiment [10] it was 4.31%.

Regarding `NS(=O)(=O)c1ccc(Nc2cc(-c3cccc(O)c3)n[nH]2)cc1`, the inhibition in experiment [1] was 4.03%; in experiment [2], 2.88%; in experiment [3], 6.79%; in experiment [4], 2.51%; in [5], 11.9%; in [6], 5.64%. Moreover, the inhibition is 23.2% in experiment [7], 3.16% in [8], -3.05% in experiment [9] and 3.41% in experiment [10].

For `COC(=O)c1cncc(/C=C/c2c(C)cc(O)cc2C)c1`, the inhibition worked out at 0.95% in [1]; 5.81% in [2]; 20.9% in experiment [3]; 0.94% in [4]; 0.15% in experiment [5]; 2.01% in experiment [6]. The inhibition was 3.02% in [7], -1.65% in experiment [8], -3.53% in experiment [9] and 3.21% in [10].

As for `CCn1c(-c2nonc2N)nc2c(C#CC(C)(C)O)nc(OCCNC)cc21`, the inhibition in experiment [1] was 1.88%; in experiment [2], 0.15%; in [3], 3.62%; in experiment [4], 1.71%; in experiment [5], 10.2%; in [6], 1.46%. Also, the inhibition was 4.57% in experiment [7], -1.99% in [8], -2.59% in [9] and 2.56% in experiment [10].

As for `Cc1ccc(O)cc1Nc1ccnc2ccc(S(C)(=O)=O)cc12`, the inhibition worked out at 9.15% in experiment [1]; 76.2% in [2]; 81.8% in experiment [3]; 22.2% in experiment [4]; 72.6% in [5]; 2.73% in experiment [6]. Besides, the inhibition in [7] was 4.94%; in experiment [8], -0.25%; in experiment [9] it was 9.66%; in experiment [10] it was 4.42%.

Take `OCc1ccc(-c2nc(-c3ccccn3)c(-c3ccc4c(c3)OCO4)[nH]2)cc1`: the inhibition amounted to 4.36% in experiment [1]; 3.43% in experiment [2]; 8.26% in experiment [3]; 0.94% in [4]; 2.09% in [5]; 3.25% in [6]. Further, the inhibition was 5.93% in experiment [7], 0.22% in experiment [8], -3.23% in [9] and 3.25% in experiment [10].

Consider `COc1ccc2ncnc(Nc3ccc(OCc4ccccc4)cc3)c2c1`, for which the inhibition in experiment [1] was 2.59%; in [2] it was 3.7%; in experiment [3], 15.4%; in experiment [4], 0.14%; in [5], 1.06%; in experiment [6], 0.29%. For the same compound, the inhibition in experiment [7] is 2.85%; in experiment [8], 1.85%; in experiment [9], -1%; in experiment [10] it was 1.22%.

On to `COC(=O)Nc1nc2cc(Oc3ccc(NC(=O)Nc4cccc(Br)c4)cc3)ccc2[nH]1`, for which the inhibition is 2.05% in experiment [1]; 4.68% in [2]; 2.98% in experiment [3]; 33% in experiment [4]; 53.7% in [5]; 32.8% in experiment [6]. Further, the inhibition in experiment [7] was 56.7%; in [8], -2.2%; in experiment [9] it was 0.6%; in experiment [10], 6.92%.

Turning to `Nc1nccc(C#Cc2cncnc2Nc2ccc(OCc3cccc(F)c3)c(Cl)c2)n1`, the inhibition is -2.31% in experiment [1]; 0.12% in experiment [2]; 4.81% in [3]; 2.06% in experiment [4]; 3.36% in experiment [5]; 0.89% in experiment [6]. Also, the inhibition is 3.87% in [7], 3.95% in [8], -1.09% in [9] and 3.02% in [10].

`Cc1cc(Cl)cc2c1NC(=O)C2=NNc1ccc(S(N)(=O)=O)cc1`: the inhibition was 2.64% in experiment [1]; 4.99% in experiment [2]; 2.96% in experiment [3]; 0.01% in experiment [4]; -0.12% in experiment [5]; 2.63% in experiment [6]. The inhibition in experiment [7] was 1.85%; in [8] it was -2.63%; in experiment [9], 0.66%; in experiment [10], 1.11%.

`COc1ccc(-c2nn3ncccc3c2-c2ccnc(Nc3cccc(C(F)(F)F)c3)n2)cc1`: the inhibition in experiment [1] is 0.55%; in [2], 10.2%; in experiment [3] it was 42.1%; in experiment [4], 4.29%; in experiment [5], 10.2%; in [6], 1.01%. Besides, the inhibition is 1.12% in experiment [7], -4.47% in experiment [8], -0.27% in [9] and 1.68% in experiment [10].

Turning to `Cc1cc(O)cc(C)c1/C=C/c1cncc(C(=O)N(C)C)c1`, the inhibition in [1] turned out to be 2.26%; in [2] it was 2.92%; in experiment [3] it was 9.21%; in experiment [4], 2.21%; in experiment [5] it was 3.14%; in experiment [6] it was 2.14%. Also, the inhibition in experiment [7] was 2.25%; in [8], -0.23%; in experiment [9], -2.56%; in experiment [10], 3.45%.

For `Cc1ccc2c(-c3ccnc(Nc4ccc5c(c4)OCCO5)n3)c(-c3ccc(C(F)(F)F)cc3)nn2n1`, the inhibition is 2.08% in [1]; 4.97% in [2]; 18.4% in experiment [3]; -1.27% in experiment [4]; -0.4% in [5]; 2.13% in [6]. In addition, the inhibition in [7] is 0.3%; in [8] it was -5.65%; in experiment [9], 0.31%; in experiment [10], -0.13%.

As to `O=C1Nc2ccc(-c3cccnc3)cc2C1=Cc1cc(Br)c(O)c(Br)c1`, the inhibition in experiment [1] was found to be 3.07%; in experiment [2] it was 1.1%; in [3], 7.55%; in [4], 2.53%; in [5], 2.06%; in [6] it was 1.83%. Further, the inhibition in experiment [7] is 7.91%; in experiment [8], 11.8%; in experiment [9], 6.13%; in experiment [10], 3.07%.

Consider `CN(c1ccc(NC(=O)Nc2ccc(OC(F)(F)F)cc2)cc1)c1ccnc(Nc2cccc(S(N)(=O)=O)c2)n1`, for which the inhibition in experiment [1] turned out to be 2.57%; in experiment [2], 13.8%; in experiment [3], 57.2%; in [4] it was 44.4%; in [5], 96.1%; in [6], 28.6%. Moreover, the inhibition in [7] was 87.4%; in experiment [8], 2.56%; in experiment [9], -2.45%; in experiment [10], 3.15%.

Consider `CCS(=O)(=O)c1ccc(OC)c(Nc2ncc(-c3cccc(OC)c3)o2)c1`, for which the inhibition in experiment [1] worked out at 7.65%; in experiment [2], 19.9%; in experiment [3], 65.2%; in [4], 9.91%; in [5], 55.9%; in experiment [6], 16.3%. Moreover, the inhibition is 68% in experiment [7], 29.4% in [8], -4.34% in [9] and 7.64% in [10].

Consider `CS(=O)(=O)CCNCc1nc(-c2ccc3ncnc(Nc4ccc(OCc5cccc(C(F)(F)F)c5)cc4)c3c2)cs1`, for which the inhibition in experiment [1] was 0.59%; in experiment [2] it was 2.47%; in experiment [3], 4.41%; in experiment [4], -0.29%; in experiment [5], -0.5%; in experiment [6], 7.87%. Besides, the inhibition is 32.1% in [7], 2.62% in experiment [8], -0.77% in [9] and 0.47% in experiment [10].
